From PubChem
DT40 TDP1 no CPT: qHTS for Inhibitors of human tyrosyl-DNA phosphodiesterase 1 (TDP1): qHTS in cells in absence of CPT; DT40 Tdp1-/- hTDP1 cells, no CPT, ATP luminescence, 48 h; Potency, µM (doses to about 46.2 µM), usual class: inhibitors; actives 15% (n = 420,000); note: nearly all actives have a fitted effect of over 55% in size
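Readout: luminescence from CellTiter-Glo after 30 min in the dark at RT. Cells: DT40 Tdp1-/- with stable hTDP1, 400/well. Exposure: compounds alone, ≥48 hr, 37 °C.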
ClpP mod: qHTS Assay for Activators of ClpP; AID 651965, 2013; actives 1.9% (n = 340,000); ATP-dependent Clp protease proteolytic subunit (Bacillus subtilis (strain 168)), P80244; purified B. subtilis ClpP, FRET peptide cleavage, 20 min; Potency, µM (series often up to 57.5 µM); active = well fitted falling curve with a large enough effect; inconclusive = small, poorly fitted or top-dose-only effect; inactive = no such curve, though single readings can be large or run the other way; note: the source files actives as falling curves though it sought activators and does not explain the sign; nearly all actives have a fitted effect of over 65% in size
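Purified B. subtilis ClpP, 10 microg/mL final in Tris/HCl pH8 with KCl, BSA, glycerol and Tween-20, cleaved an Abz/nitrotyrosine-quenched decapeptide. Fluorescence (ex 320, em 430) was read at 0 and 20 min at room temperature. Delta was normalized to 5.8 microM ADEP and DMSO/no-enzyme controls.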
TDP1 cell CPT: DT40-hTDP1 cell growth loss with CPT; Potency, µM (series often up to 46.2 µM), most hits filed as inhibitors; actives 12% (n = 420,000); AID 686979; chicken DT40 Tdp1-/-;hTDP1 cells + 20 nM CPT, ATP luminescence, 48 h; note: nearly all actives have a fitted effect of over 55% in size
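Cell growth measured by CellTiter-Glo luminescence after a minimum 48 h, 37 C compound exposure with 20 nM CPT in Tdp1-knockout DT40 cells stably expressing hTDP1, seeded 400/well; qHTS titration format.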
TDP1 inh: blocks human tyrosyl-DNA phosphodiesterase 1; recombinant TDP1, AlphaScreen DNA substrate cleavage; Potency, µM (top dose mostly 130 µM), hits mostly inhibitors; actives 0.28% (n = 350,000); AID 485290; note: nearly all actives have a fitted effect of over 40% in size
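Here, a 5' biotin and 3' phosphotyrosine-FITC DNA oligonucleotide reports Tdp1 activity: intact substrate bridges AlphaScreen beads, while cleavage leaves a 3' phosphate and drops signal. All incubations at room temperature.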
A number is an active result; i = inactive; ? = inconclusive; nt = not tested or not shown; [ ] = remark or other dose. Only some compounds are listed: those with a hit (about 17% of all), similar ones and a draw of the others. Unless noted, calls come from the whole dose curve; as a rule, active = well fitted curve in the direction sought with a large enough effect; inconclusive = small, poorly fitted or top-dose-only effect, or another doubt; inactive = no such curve, though single readings can be large; an effect the other way counts as inactive or inconclusive.

SMILES | DT40 TDP1 no CPT | ClpP mod | TDP1 cell CPT | TDP1 inh
O=C(COc1ccccc1)Nc1ccncc1 | i | nt | i | i
CC(C)Cc1nnc(NC(=O)CCC(=O)N2CCN(c3ccccc3)CC2)s1 | i | i | i | i
CC1(C(=O)NS(=O)(=O)C2CC2)CCCN(C(=O)c2ccc3ccccc3c2)C1 (stereo not drawn) | 0.26µM | i | 0.52µM | nt
Cc1ccc(S(=O)(=O)N2C[C@H]3n4c(=O)ccc(=O)n4C[C@H](OC(=O)NCc4ccco4)[C@@]3(O)C2)cc1 | ? | i | ? | nt
CCN1C(=O)[C@H]2[C@@H](c3ccc(C(F)(F)F)cc3)N[C@]3(CCCN(Cc4ccc(C)cc4)C3=O)[C@H]2C1=O | 16µM | i | 13µM | nt
N#CC1=C(c2ccccc2)/C(=C/c2ccccc2)OC1=O | 18µM | i | 23µM | i
Cc1cc(C)c(-c2csc(NC(=O)/C=C/c3cccs3)n2)c(C)c1 | 18µM | i | ? | i
CC1=C(C(=O)OCc2ccccc2)C(c2cccnc2)n2nnnc2N1 (stereo not drawn) | 16µM | i | ? | i
COc1ccccc1NC(=O)CN1CCN(c2ccccc2OC)CC1 | ? | i | i | nt
O=C(/C=C/c1ccc([N+](=O)[O-])cc1)Nc1cccc(S(=O)(=O)NC2=NCCCCC2)c1 | 14.6µM | ? | 14.6µM | i
CC(C)(C)C(=O)Cn1ncc(N2CCOCC2)c(Cl)c1=O | i | i | i | nt
COc1cc2c(cc1OC)CN(C(=O)CSc1ccccc1C)CC2 | ? | 22µM | ? | i
COc1cc2nc(=S)n3[nH]c(CCn4nc(C)cc4C)nc3c2cc1OC | 1.3µM | i | 1.6µM | i
Cc1cccc(C)c1Nc1nnc(SCC(=O)c2ccc3c(c2)NC(=O)CO3)s1 | i | 35µM | i | i
O=C(CCl)N(O)c1ccc(C=Cc2ccccc2)cc1 | 0.206µM | i | 0.13µM | nt
Cc1ccc(S(=O)(=O)N2CCC(=O)N(CCOCc3ccc(Cl)cc3)CC2)cc1 | 16µM | i | 12µM | i
COC(=O)C1=C[C@@H](C(=O)OC)C2C3=C(C(=O)[C@]2(C)NC(=O)c2ccccc2)[C@H](C)[C@@H]2C(=O)N(C)C(=O)[C@@H]2[C@@H]3C1 (stereo partly drawn) | nt | nt | nt | i
CC1CCN(C(C(=O)Nc2ccc(C(C)C)cc2)c2ccc3c(c2)OCO3)CC1 (stereo not drawn) | ? | i | ? | i
CCN(CC)CCSc1nnc2c3ccccc3n(CCc3ccccc3)c2n1 | ? | i | ? | nt
O=C(Cn1c(=O)n(Cc2nc(-c3ccccc3)no2)c(=O)c2cc3c(cc21)OCO3)Nc1ccccc1 | ? | 18µM | i | i
CC(=O)c1ccc(NC(=O)COCc2cc(-c3ccco3)on2)cc1 | ? | i | ? | i
COCCCC1CCN(C(=O)c2cc(COc3ccc(C)nc3)on2)CC1 | 10µM | 28µM | 18µM | i
CC1CCCCN1S(=O)(=O)c1cc2c3c(c1)CC(=O)N3CCC2 (stereo not drawn) | ? | i | i | i
CCCC(c1nnnn1Cc1cccs1)N1CCN(C)CC1 (stereo not drawn) | i | nt | i | i
CCCCCCC(=O)N(O)C1CC(=O)N(c2ccc(Cl)cc2)C1=O (stereo not drawn) | 2.9µM | nt | 2.3µM | i
SMILES | DT40 TDP1 no CPT | ClpP mod | TDP1 cell CPT | TDP1 inh
COc1ccc(C(CNC(=O)c2cccc(N(C)C)c2)N2CCCC2)cc1 (stereo not drawn) | ? | i | 23.1µM | i
COc1cccc(C2/C(=C(\O)c3ccc4c(c3)OCCO4)C(=O)C(=O)N2Cc2cccnc2)c1 (stereo not drawn) | i | nt | i | i
Cc1cccc(N2CC(C(=O)OCC(=O)c3ccc(OC(=O)c4cccs4)cc3)CC2=O)c1C (stereo not drawn) | i | 31.6µM | i | i
Cc1ccc(-n2ncc3c(N4CCC(C(N)=O)CC4)ncnc32)c(C)c1 | i | i | ? | i
Cc1c(Cl)cccc1NC(=S)N1CCN(C(=O)C2CCCO2)CC1 (stereo not drawn) | ? | 28.2µM | i | i
CCCCc1c(C)[nH]c2c(OC)cccc2c1=S | ? | i | i | nt
Cc1ccc(-c2csc3ncn(-n4c(C)ccc4C)c(=O)c23)o1 | 18µM | i | 23µM | i
Cc1sc2ncnc(Nc3ccccc3)c2c1C | ? | i | ? | i
O=C(CSc1nc2c([nH]c3ccccc32)c(=O)n1-c1ccccc1)Nc1cccc(C(F)(F)F)c1 | 23µM | ? | 15µM | i
O=C(NC1CCCCC1)c1c(O)nc2sccn2c1=O | ? | nt | ? | i
O=C1NC(Cc2ccccc2)c2nc3ccc(Br)cc3c(=O)n2-c2cc(Cl)ccc21 (stereo not drawn) | nt | nt | nt | i
NC(=O)C1CC(=O)N(c2ccc(OCc3ccc(Cl)cc3Cl)cc2)C1 (stereo not drawn) | i | i | i | i
O=[N+]([O-])c1cc(/C=N/NC(=S)Nc2ccccc2Cl)ccc1Cl | 12µM | i | ? | i
CN(Cc1cccc(Cl)c1Cl)c1ccc(S(=O)(=O)N2CCCCC2)cc1[N+](=O)[O-] | 20.6µM | i | ? | i
Cc1ccc(N2CCN(C(=O)N3CCCC3)CC2)cc1C | i | i | 21µM | i
C[C@@H](C(=O)CC(=O)OC(C)(C)C)[C@@H](O)c1ccccc1 | i | i | i | i
Cc1cc(F)ccc1N1CCC(N2CCN(C(C)C)C(CCO)C2)CC1 (stereo not drawn) | 23.1µM | i | ? | nt
O=Cc1cn(-c2ccccc2)nc1-c1cccc([N+](=O)[O-])c1 | ? | i | ? | nt
O=C(Oc1ccccc1)c1cccc(C(=O)Oc2ccccc2)c1 | i | nt | i | nt
CCN(CC(=O)NCc1cccs1)C(=O)CCCOc1ccc(C(C)(C)C)cc1 | ? | i | ? | i
O=C(N/N=C/C1C(c2ccccc2)C1(Cl)Cl)c1cccc(Cl)c1 (stereo not drawn) | ? | i | ? | i
Cc1cc2[nH]c(=O)c(=O)[nH]c2cc1S(=O)(=O)Nc1ccc(OC(F)(F)F)cc1 | i | i | i | i
CCOc1ccc(NS(=O)(=O)c2ccc3[nH]c4c(c3c2)CCCCC4)cc1 | 18.4µM | i | 23.1µM | i
Cc1cccc(C)c1OCC(=O)NCC1(N2CCOCC2)CCCCC1 | ? | i | 16µM | i
COc1ccc(CN2C(=O)C(CC(=O)NC3CCCC3)CC(C(=O)N3CCOCC3)=C2C)cc1 (stereo not drawn) | i | i | i | nt
Cc1ccc(C)c(S(=O)(=O)N2CCCOC2CNC(=O)C(=O)NCCC2=CCCCC2)c1 (stereo not drawn) | 23.1µM | i | ? | i
Cc1ccc2oc(=O)c3cc(C(=O)NCCN4CCN(C)CC4)sc3c2c1 | ? | i | 23.1µM | i
Cc1cccc(OCCSc2nnc(-c3ccoc3C)n2C)c1 | 21µM | i | 23µM | i
